Test systems include HCT-15 colon; HT29 colon; SNB-75 CNS; SNB-19 CNS; U251 CNS; PC-3 prostate; SK-MEL-5 melanoma; LOX IMVI melanoma; SK-MEL-28 melanoma; UACC-62 melanoma.
Experiment in all cases: NCI-60 one-dose screen, 48 h (100 = growth as untreated, 0 = no growth, -100 = all killed)
What all share (conditions): 10 µM unless noted

This is part of a sample that, as a whole, favours compounds with a hit. Of some 83,000 tested, about 20% had one in any assay.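 Testing used 96-well plates and a 48-hour single-concentration exposure. Example: -40 means 40% of the starting cells died.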 Values without a mark were called inactive. The source made the active and inactive calls. How the source made its calls: active means growth percent below 10; inactive means the rest.

In the case of `COC(=O)[C@@H](C)C[C@H](Cc1ccccc1)NC(=O)c1csc([C@@H](C[C@H](C(C)C)N(C)C(=O)[C@@H](NC(=O)C23CC(NC(C)=O)(C2)C3)C2CC2)OC(C)=O)n1`, the growth in the assay with HCT-15 colon is 92%; in the assay with HT29 colon, 20.9%; in the assay with SNB-75 CNS, 14%; in the assay with SNB-19 CNS, 65.3%; with U251 CNS it was 33.1%; in the assay on PC-3 prostate it was 44.4%. Also, the growth in the assay on SK-MEL-5 melanoma is 30.5%; in the assay on LOX IMVI melanoma, 31.7%; in the assay with SK-MEL-28 melanoma it was 61.3%.

For `COc1ccc2c(c1)c(-c1nc(-c3c[nH]c4ncccc34)cs1)cn2CCN1CCOCC1`, the growth in the assay on HCT-15 colon was 31.4%; in the assay on HT29 colon, 45.8%; in the assay on SNB-75 CNS, 49.7%; in the assay with SNB-19 CNS, 67%; in the assay on U251 CNS, 45.6%; in the assay with PC-3 prostate, 34.1%. Further, the growth with SK-MEL-5 melanoma is 25.4%; in the assay on LOX IMVI melanoma, 45.4%; with SK-MEL-28 melanoma, 68.4%.

As to `O=C(CC1(O)C(=O)N(Cc2ccccc2)c2ccccc21)c1ccc(C(=O)NCC2CCC3(CC2)OOC2(CCCCC2)OO3)cc1` (stereo not given), the growth in the assay on HCT-15 colon is 0.81% (active); in the assay with HT29 colon, -51.6% (active); with SNB-75 CNS it was -75.6% (active); in the assay with SNB-19 CNS it was 20.3%; with U251 CNS, -77.2% (active); in the assay on PC-3 prostate it was -61% (active). Moreover, the growth with UACC-62 melanoma is 0.976% (active); in the assay with LOX IMVI melanoma it was -84.1% (active); in the assay with SK-MEL-28 melanoma, 63.1%.

`CC[C@H](C)[C@H](NC(=O)C12C3C4C1C1C2C3C41NC(C)=O)C(=O)N(C)[C@H](C[C@@H](OC(C)=O)c1nc(C(=O)N[C@@H](Cc2ccccc2)C[C@H](C)C(=O)OC)cs1)C(C)C` (stereo not given in full): the growth in the assay on HCT-15 colon is 24.8%; with HT29 colon, 4.53% (active); in the assay with SNB-75 CNS it was 38.6%; in the assay with SNB-19 CNS it was 56.1%; with U251 CNS, 9.8% (active); in the assay with PC-3 prostate, 11.3%. Besides, the growth with SK-MEL-5 melanoma was -13.4% (active); in the assay with LOX IMVI melanoma it was 14.9%; in the assay on SK-MEL-28 melanoma, 59.6%.

Turning to `Fc1ccc2c(c1)c(-c1nc(-c3c[nH]c4ncccc34)cs1)cn2CCN1CCOCC1`, the growth with HCT-15 colon was 27.2%; in the assay on HT29 colon it was 47.7%; with SNB-75 CNS it was 32.9%; in the assay with SNB-19 CNS it was 63.7%; in the assay on U251 CNS, 51.7%; in the assay with PC-3 prostate it was 23.3%. Moreover, the values for the growth with SK-MEL-5 melanoma, in the assay with LOX IMVI melanoma and in the assay on SK-MEL-28 melanoma were 32.2%, 56.7% and 75.8%, respectively.

In the case of `Brc1ccc2c(c1)c(-c1nc(-c3c[nH]c4ncccc34)cs1)cn2CCN1CCOCC1`, the growth in the assay with HCT-15 colon was 35.5%; in the assay with HT29 colon, 57.8%; in the assay with SNB-75 CNS, 56.4%; in the assay on SNB-19 CNS it was 71.6%; with U251 CNS, 52.8%; in the assay on PC-3 prostate, 30.3%. The figures for the growth in the assay on SK-MEL-5 melanoma, in the assay on LOX IMVI melanoma and in the assay with SK-MEL-28 melanoma were 51.3%, 66.7% and 94.5%, respectively.

As to `CC[C@H](C)[C@H](NC(=O)NC(C)(C)C)C(=O)N(C)[C@H](C[C@@H](OC(C)=O)c1nc(C(=O)N[C@@H](Cc2ccccc2)C[C@H](C)C(=O)OC)cs1)C(C)C`, the growth was 9.49% (active) in the assay with HCT-15 colon; 5.85% (active) with HT29 colon; 34.1% with SNB-75 CNS; 47.6% with SNB-19 CNS; 11.5% in the assay with U251 CNS; 11.3% in the assay on PC-3 prostate. Besides, the growth in the assay on SK-MEL-5 melanoma was -44.4% (active); in the assay on LOX IMVI melanoma, 16%; with SK-MEL-28 melanoma, 53.2%.

For the molecule `O=C(CC1(O)C(=O)N(Cc2ccccc2)c2ccc(Cl)cc21)c1ccc(C(=O)NCC2CCC3(CC2)OOC2(CCCCC2)OO3)cc1` (stereo not given), the growth is -14.1% (active) with HCT-15 colon; -69.7% (active) in the assay with HT29 colon; -61.7% (active) in the assay on SNB-75 CNS; 30.9% in the assay on SNB-19 CNS; -81.8% (active) with U251 CNS; -54.3% (active) with PC-3 prostate. Besides, the growth with UACC-62 melanoma was 53%; in the assay on LOX IMVI melanoma it was -78.5% (active); in the assay with SK-MEL-28 melanoma, 58.5%.

Regarding `COc1ccc2c(c1)c(-c1nc(-c3cn(C)c4ncccc34)cs1)cn2CCN1CCOCC1`, the growth was 20.9% with HCT-15 colon; 25.9% in the assay with HT29 colon; 63.3% with SNB-75 CNS; 33.1% in the assay on SNB-19 CNS; 28.2% in the assay with U251 CNS; 17.6% with PC-3 prostate. Moreover, the growth in the assay on SK-MEL-5 melanoma was 30.7%; with LOX IMVI melanoma, 32.5%; in the assay with SK-MEL-28 melanoma, 56.1%.

Take `C[n+]1c(/C=C/c2ccc(N(CCCl)CCCl)cc2)sc2ccccc21`: the growth with HCT-15 colon is 82.2%; in the assay on HT29 colon, 40.9%; with SNB-75 CNS, 74.5%; in the assay with SNB-19 CNS it was 60.9%; in the assay on U251 CNS it was 30.1%; with PC-3 prostate, 36%. The figures for the growth with SK-MEL-5 melanoma, in the assay on LOX IMVI melanoma and with SK-MEL-28 melanoma were 61.1%, 36.6% and 81.4%, respectively.

Consider `CS(=O)(=O)CCN1CC2CCCC(C2)C1`, for which the growth was 99.5% in the assay with HCT-15 colon; 96.7% in the assay on HT29 colon; 94.1% with SNB-75 CNS; 99.8% in the assay with SNB-19 CNS; 101% in the assay with U251 CNS; 104% in the assay on SK-MEL-5 melanoma. Besides, the growth with UACC-62 melanoma is 102%; in the assay with LOX IMVI melanoma it was 104%; with SK-MEL-28 melanoma, 105%.

Turning to `COc1ccc2c(c1)c(-c1nc(-c3c[nH]c4ncccc34)cs1)cn2CCCCN1CCCCC1`, the growth in the assay with HCT-15 colon is -76.7% (active); in the assay with HT29 colon it was -72.4% (active); in the assay with SNB-75 CNS it was -75.4% (active); with SNB-19 CNS, -71.1% (active); in the assay with U251 CNS it was -75.3% (active); with PC-3 prostate, -79% (active). In addition, the figures for the growth in the assay on SK-MEL-5 melanoma, with LOX IMVI melanoma and with SK-MEL-28 melanoma were -81.3% (active), -83.1% (active) and -85.1% (active), respectively.

With `O=C(CC1(O)C(=O)N(Cc2ccccc2)c2ccc(F)cc21)c1ccc(C(=O)NCC2CCC3(CC2)OOC2(CCCCC2)OO3)cc1` (stereo not given), the growth is -14.3% (active) in the assay with HCT-15 colon; -70.2% (active) with HT29 colon; -62.1% (active) with SNB-75 CNS; 16.8% in the assay on SNB-19 CNS; -80.1% (active) in the assay with U251 CNS; -58.8% (active) in the assay on PC-3 prostate. The growth was -12.5% (active) in the assay on UACC-62 melanoma, -84.5% (active) in the assay on LOX IMVI melanoma and 51.5% in the assay on SK-MEL-28 melanoma.

For the molecule `COc1ccc2c(c1)c(-c1nc(-c3cn(C)c4ncccc34)cs1)cn2CCCCN1CCCCC1`, the growth was -80.9% (active) in the assay on HCT-15 colon; -72.6% (active) in the assay on HT29 colon; 63.9% in the assay on SNB-75 CNS; -1.68% (active) in the assay on SNB-19 CNS; -85.6% (active) in the assay with U251 CNS; -66.3% (active) in the assay with PC-3 prostate. For the same molecule, the values for the growth in the assay on SK-MEL-5 melanoma, with LOX IMVI melanoma and in the assay on SK-MEL-28 melanoma were -80.4% (active), -78% (active) and -69% (active), respectively.

Consider `COC(=O)[C@H](Cc1ccccc1)NC(=O)c1csc([C@@H](C[C@H](C(C)C)N(C)C(=O)[C@@H](NC(=O)[C@H]2CCCCN2C)C2CC2)OC(C)=O)n1`, for which the growth is 13.1% in the assay with HCT-15 colon; 5.33% (active) in the assay on HT29 colon; 34.3% with SNB-75 CNS; 69.6% in the assay with SNB-19 CNS; -5.23% (active) in the assay with U251 CNS; -1.17% (active) with SK-MEL-5 melanoma. Moreover, the results for the growth in the assay on UACC-62 melanoma, with LOX IMVI melanoma and in the assay on SK-MEL-28 melanoma were 36.3%, 14.7% and 44.7%, respectively.

In the case of `ClCCN(CCCl)c1ccc(-n2cnc3c(Cl)ncnc32)cc1`, the growth was -26.7% (active) in the assay with HCT-15 colon; 12.7% in the assay on HT29 colon; 26.1% in the assay with SNB-75 CNS; 79.2% in the assay with SNB-19 CNS; 32.8% with U251 CNS; 64.1% in the assay with PC-3 prostate. The values for the growth in the assay with SK-MEL-5 melanoma, with UACC-62 melanoma and in the assay with SK-MEL-28 melanoma were 86.3%, 31.5% and -10.5% (active), respectively.

Regarding `C=C(C)[C@@]12OC3(/C=C/C=C/CCCCC)O[C@@H]1[C@@H]1[C@@H]4O[C@]4(CO)[C@@H](O)[C@]4(O)C(=O)C(C)=C[C@H]4[C@@]1(O3)[C@H](C)[C@H]2OC(=O)c1ccccc1`, the growth in the assay with HCT-15 colon is 67.1%; with HT29 colon it was 14.1%; with SNB-75 CNS, 56.6%; in the assay with SNB-19 CNS it was 92.8%; in the assay on U251 CNS it was 53.2%; in the assay with PC-3 prostate it was 28.6%. The growth was 59.7% with UACC-62 melanoma, 50.9% with LOX IMVI melanoma and 81.5% in the assay on SK-MEL-28 melanoma.

With `N#CC1C(C#N)C2CCC1C1C2N1c1ccccc1` (stereo not given), the growth in the assay on HCT-15 colon was 97.9%; in the assay with HT29 colon, 114%; in the assay on SNB-75 CNS, 87.1%; in the assay on SNB-19 CNS it was 104%; in the assay with U251 CNS, 111%; in the assay on SK-MEL-5 melanoma, 104%. Further, the growth in the assay on UACC-62 melanoma is 105%; with LOX IMVI melanoma it was 103%; in the assay on SK-MEL-28 melanoma it was 106%.

Take `CCOc1ccc(/C=C/[N+](=O)[O-])cc1`: the growth is 51.1% in the assay on HCT-15 colon; 9.84% (active) with HT29 colon; 90.6% with SNB-75 CNS; 91.2% in the assay on SNB-19 CNS; 60.1% in the assay with U251 CNS; 74.4% in the assay with SK-MEL-5 melanoma. Also, the growth with UACC-62 melanoma was 92.8%; in the assay on LOX IMVI melanoma it was 62.9%; in the assay on SK-MEL-28 melanoma, 110%.

Take `COc1ccc(-n2c(C)nc3cc(OC)c(OC)cc3c2=O)cc1OC`: the growth with HCT-15 colon was 111%; in the assay with HT29 colon, 106%; in the assay with SNB-75 CNS it was 92.2%; in the assay with SNB-19 CNS it was 102%; in the assay with U251 CNS, 94.4%; in the assay with SK-MEL-5 melanoma, 104%. Besides, the growth is 104% in the assay with UACC-62 melanoma, 101% in the assay on LOX IMVI melanoma and 109% with SK-MEL-28 melanoma.

(Values after PubChem BioAssay (NCI).)
